Hits are enriched below; roughly 7.3% of the tested compounds scored in any of these assays.
SMN2 splice up = qHTS Assay for Enhancers of SMN2 Splice Variant Expression; HEK293 SMN2-luciferase splicing reporter, luminescence, 30-36 h; Potency, µM (highest dose often 46.1 µM), hits mostly activators; 210,000 compounds, 2.8% hits; also: nearly all actives have a fitted effect of over 55% in size
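HEK293 cells carry an SMN2 minigene-luciferase reporter in which exon 7 inclusion puts luciferase in frame. Cells were seeded at 2000 cells/well, attached for 10-12 hours, then exposed to compounds for 30-36 hours at 37C before ONE-Glo luminescence.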
FLuc modulator = qHTS profiling assay for firefly luciferase inhibitor/activator using purifed enzyme and Km concentrations of substrates (counterscreen for miR-21 project); purified FLuc, Km substrates, luminescence inhibition; Potency, µM (titrated, usually from 57.5 µM), hits mostly inhibitors; 360,000 compounds, 6.9% hits; AID 588342, 2011; also: nearly all actives have a fitted effect of over 55% in size
Target sequence (P08659 whole entry, looked up): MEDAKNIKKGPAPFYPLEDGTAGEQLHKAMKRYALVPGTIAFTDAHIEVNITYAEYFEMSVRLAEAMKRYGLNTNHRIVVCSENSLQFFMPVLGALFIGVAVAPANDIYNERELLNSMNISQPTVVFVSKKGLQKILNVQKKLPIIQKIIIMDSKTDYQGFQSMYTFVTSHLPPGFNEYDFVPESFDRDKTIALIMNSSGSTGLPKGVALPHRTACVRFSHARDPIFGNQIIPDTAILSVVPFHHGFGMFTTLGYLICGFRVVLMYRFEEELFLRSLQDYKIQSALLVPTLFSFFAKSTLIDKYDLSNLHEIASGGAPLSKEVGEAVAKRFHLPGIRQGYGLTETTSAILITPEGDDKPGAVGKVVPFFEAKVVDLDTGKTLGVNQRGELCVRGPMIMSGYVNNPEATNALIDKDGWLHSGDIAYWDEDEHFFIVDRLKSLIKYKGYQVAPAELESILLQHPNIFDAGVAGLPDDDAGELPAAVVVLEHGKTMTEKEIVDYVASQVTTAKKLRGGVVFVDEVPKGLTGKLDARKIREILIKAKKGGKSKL
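Purified P. pyralis luciferase (10nM final) with 10uM D-luciferin and 10uM ATP (Km levels) in 50mM Tris acetate pH 7.5, 10mM Mg acetate, 0.01% Tween-20, 0.05% BSA; qHTS 6-point titration, ~60 µM downward; luminescence read.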
ELG1 genotox = qHTS screen for small molecules that induce genotoxicity in human embryonic kidney (HEK293T) cells expressing luciferase-tagged ELG1 | HEK293T ELG1-luciferase reporter, luminescence, 16 h | Potency, µM (top dose mostly 46 µM), most hits filed as activators | 330,000 compounds, 1.3% hits | AID 504466, 2011; also: nearly all actives have a fitted effect of over 60% in size
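ELG1-luciferase HEK293T cells, 2,000/well; compound pinned in; 16 hr, 37 °C, 5% CO2; ONE-Glo, 30 min RT; luminescence on CCD imager.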
NPC1 prom act = qHTS Assay for NPC1 Promoter Activators. Huh7 NPC1 promoter luciferase reporter, 24 h. Potency, µM (top dose mostly 9.22 µM), hits mostly activators. 320,000 compounds, 2.4% hits; also: nearly all actives have a fitted effect of over 60% in size
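Compounds in DMSO were transferred onto Huh7 NPC1-luciferase reporter cells pre-incubated 2 h; after 24 h at 37 °C, Amplite reagent was dispensed and luminescence recorded 10 min later.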
Rab9 promoter act = qHTS Assay for Rab9 Promoter Activators | Huh7 Rab9 promoter-luciferase reporter, luminescence, 24 h | 320,000 compounds, 2.8% hits | AID 485297, 2010 | Potency, µM (series often up to 9.22 µM), usual class: activators; also: nearly all actives have a fitted effect of over 60% in size
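Using Huh7 cells stably transfected with Rab9 promoter–luciferase, compounds were incubated 24 h at 37 °C, 5% CO2; luciferase luminescence was read 10 min after reagent addition.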
KinaseGlo FLuc = Counterscreen for Luciferase (Kinase-Glo TM) Inhibition | Potency, µM (doses to about 38.3 µM), actives largely listed as inhibitors | Luciferin 4-monooxygenase (Photuris pensylvanica), Q27757 | Kinase-Glo luciferase, ATP luminescence, 8 min | 200,000 compounds, 0.28% hits | AID 1379, 2008; also: nearly all actives have a fitted effect of over 60% in size
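Compound is pinned into ATP-containing buffer (10 uM ATP, imidazole pH 7.2, 7 mM MgCl2). Kinase-Glo luciferase reagent is then added. Light output is recorded following an 8-min room-temperature incubation.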
Numbers stand for hits; . = inactive; ? = inconclusive; / = no result given; [ ] = remark or other dose. Calls follow the shape of the dose curve; as a rule, active = well fitted curve in the direction sought with a large enough effect; inconclusive = small, poorly fitted or top-dose-only effect, or another doubt; inactive = no such curve, though single readings can be large; an effect the other way counts as inactive or inconclusive.

SMILES | SMN2 splice up | FLuc modulator | ELG1 genotox | NPC1 prom act | Rab9 promoter act | KinaseGlo FLuc
COc1ccc(Cn2cccc(NC(=O)Nc3ccc(F)cc3)c2=O)cc1 | / | ? | . | . | . | .
COc1ccc(C(=O)NCCSc2ccccc2)cc1 | 2.82µM | 1.51µM | 2.59µM | 0.355µM | 0.355µM | .
COc1ccc2oc(=O)c(-c3nc4ccc(C)cc4[nH]3)cc2c1 | / | . | / | / | / | /
COc1ccc(/C=C/C(=O)Nc2cc(C)on2)cc1 | 10µM | ? | . | 2.8µM | 1.6µM | .
Cc1cc(NC(=O)c2cc(-c3ccco3)on2)no1 | . | . | . | . | . | .
Nc1ccccc1Nc1cc(-c2cccc(Cl)c2)nn1-c1ccccc1 | . | 26.9µM | . | . | . | .
CCOc1ccc(NC(=O)Cc2c(O)c3ccccc3[nH]c2=O)cc1 | . | . | . | . | . | .
CCN1CCN(Cc2c(O)ccc3c2O/C(=C\C=C\c2ccccc2OC)C3=O)CC1 | . | 4.78µM | . | . | . | .
COc1ccc(C(=O)Nc2ccc3ccccc3c2)cc1OC | / | 9.53µM | ? | 2.82µM | ? | /
COc1ccc(-c2cc(=O)c3ccccc3[nH]2)cc1 | . | ? | . | . | . | .
Oc1ccc(-c2nc3ccccc3s2)cc1 | / | 1.9µM | 3.66µM | 2.82µM | 2.82µM | /
COc1ccc(NC(=O)c2ccc(S(=O)(=O)N(C)C)cc2)cc1 | / | . | . | . | . | .
CNS(=O)(=O)c1cccc(C(=O)Nc2cccc(Cl)c2)c1 | . | ? | . | . | . | .
O=C(Nc1ccccc1)Nc1ccc2nnsc2c1 | / | 7.6µM | . | ? | 4µM | /
Cc1nn2c(N)c(-c3ccccc3)cnc2c1-c1ccc(Cl)cc1 | / | 5.4µM | ? | 2.5µM | 3.5µM | /
CCOC(=O)C1CCN(C(=O)CN2C(=O)C(C(C)C)Oc3ccccc32)CC1 (stereo not given) | / | . | . | . | . | /
O=C(c1cccc(S(=O)(=O)N2CCc3ccccc3C2)c1)N1CCN(c2ccc(O)cc2)CC1 | . | . | . | . | . | .
Cc1ccc(OCc2ccc(C(=O)N3CCOCC3)cc2)cc1C | 11µM | 6.7µM | ? | 3.5µM | 1.4µM | .
Cc1cc(C)c(C#N)c(Sc2ccccc2N)n1 | . | 15µM | ? | . | . | .
COc1cc(NC(=O)Cn2c(SCc3ccc(F)cc3)nc3cccnc32)cc(OC)c1 | / | . | / | / | / | /
O=C(NCCN1C(=O)S/C(=C/c2cccnc2)C1=O)C1CC(=O)N(Cc2ccccc2)C1 (stereo not given) | . | . | . | . | . | .
COc1ccc(N=Cc2ccc[nH]2)cc1 | . | 9.5µM | . | . | . | .
CCN(CC)CCN1C(=O)Cn2c(C)c(C)c3cccc1c32 | . | . | . | . | . | .
COc1ccc(OCC(=O)N/N=C/c2ccc(N(C)C)cc2)cc1 | . | 13µM | . | . | . | .
COC(=O)CSc1ncc(S(=O)(=O)c2ccccc2)c(=O)[nH]1 | / | . | . | . | . | /
SMILES | SMN2 splice up | FLuc modulator | ELG1 genotox | NPC1 prom act | Rab9 promoter act | KinaseGlo FLuc
Cc1ccc(NC(=O)c2cc3ccccc3cc2O)cc1 | / | 1.1µM | ? | 2µM | 2.8µM | /
Cc1cnc([N+](=O)[O-])n1CCOC(=O)NC(=O)c1c(F)cccc1F | . | . | . | . | . | .
Cc1nc2ccc(Oc3ccccc3)cc2s1 | / | 17µM | . | . | . | /
Cc1cccc(C(=O)Nc2ccc3ccccc3c2)c1 | / | 2.39µM | ? | ? | 0.631µM | /
CCN(CC)c1ccc2cc(C(N)=O)c(=O)oc2c1 | ? | ? | . | . | . | .
O=S(=O)(CCN1CCN(C(c2ccccc2)c2ccccc2)CC1)C(F)(F)F | . | . | . | . | . | .
O=C(Cc1cccs1)NCc1cccc(CNC(=O)Cc2cccs2)c1 | . | . | . | . | . | .
Cc1nn(C)c(C)c1S(=O)(=O)N1CCC(C(=O)Nc2ccc3c(c2)OCCO3)CC1 | . | 15µM | 18µM | . | . | .
CN(C)c1ccc(-n2cc3c(=O)n(C)c(=O)n(C)c3c2)cc1 | . | 16.9µM | ? | ? | ? | .
OC(CNC1Cc2ccccc2C1)c1ccccc1 (stereo not given) | / | . | . | . | . | /
COc1cccc(NC(=O)c2sc3nc(C)c(C(=O)Nc4ccc(C)cc4C)c(-c4ccc(Br)cc4)c3c2N)c1 | 13µM | . | / | / | / | /
CCCNC(=O)c1ccc2c(c1)nc1n2CCCCC1 | / | 17µM | / | / | / | /
Cc1ccc(S(=O)(=O)N2CCOCC2)cc1NC(=O)COC(=O)CNC(=O)c1ccc(Oc2ccccc2)cc1 | . | 1.9µM | . | . | . | .
CC(=O)Nc1nnc(SCC(=O)N2C(C)CCCC2C)s1 (stereo not given) | / | . | . | . | . | /
CS(=O)(=O)N1N=C(c2ccccc2)CC1c1ccc2c(c1)OCO2 (stereo not given) | ? | 21µM | ? | 3.5µM | 2.8µM | .
COc1ccccc1CNC(=O)CSc1ccsc1[N+](=O)[O-] | . | ? | . | ? | 3.5µM | .
O=[N+]([O-])c1ccc(O)c(Nc2ncnc3ccccc23)c1 | / | 0.536µM | . | ? | . | .
CCc1ccc(Nc2nnc(SCC(=O)N(C)CC(=O)Nc3ccccc3CC)s2)cc1 | . | 6.75µM | . | . | . | .
COC(=O)c1ccc(NN=Nc2ccc(C)cc2)cc1 | 11µM | 6.7µM | ? | 0.79µM | 1.1µM | .
Cc1ccc(-c2cc3nc(C)cc(NCc4ccco4)n3n2)cc1 | 12.6µM | 2.39µM | 4.11µM | 2.82µM | . | .
Cc1c(-c2ccccc2)[nH]n2c(=O)c3c(nc12)CCCC3 | 11µM | 15µM | ? | ? | ? | .
COC(=O)COc1ccc2cc(-c3ccc(OC)cc3)c(=O)oc2c1 | / | ? | . | . | . | /
O=c1cc(-c2ccncc2)oc2ccccc12 | . | . | . | . | . | .
N#C/C(=C\c1ccc(C(=O)O)cc1)c1ccccn1 | . | . | . | . | . | .
COc1ccc(-c2nc(C3CCCCC3)no2)cc1OC | . | 15µM | ? | ? | 2µM | .
SMILES | SMN2 splice up | FLuc modulator | ELG1 genotox | NPC1 prom act | Rab9 promoter act | KinaseGlo FLuc
CN(C)S(=O)(=O)c1ccc(Cl)c(C(=O)Nc2nc3ccccc3[nH]2)c1 | . | ? | . | . | . | .
CC(Sc1nnc(-c2ccccc2Br)o1)C(=O)N1CCOCC1 (stereo not given) | / | . | . | . | . | /
O=C(Nc1ccc(F)cc1F)c1csc(-c2ccccc2)n1 | . | ? | ? | . | . | .
Cc1ccc(CC(=O)O/N=C(\N)c2cccc([N+](=O)[O-])c2)cc1 | . | ? | . | . | . | .
Cc1cc(-n2nnc3ccccc32)nc2ccccc12 | 0.224µM | . | . | . | . | .
O=C(NCCn1ccc2ccccc21)c1ccc2c(c1)OCO2 | 8.91µM | 6.75µM | 2.31µM | 0.891µM | 1.12µM | .
CC(=O)OCC(=O)Nc1ccc(N=Nc2ccccc2)cc1 | 6.3µM | 12µM | 23µM | 2.8µM | 2.8µM | .
